High-throughput results (PubChem BioAssay)
In the library only some 9.3% were active in any assay of this set; here they are far more common.
Rab9 promoter act – activators of Rab9 promoter; Huh7 Rab9 promoter-luciferase reporter, luminescence, 24 h; Potency, µM (series often up to 9.22 µM), inactives show top-dose activation, negative = inhibition, usual class: activators; 2.8% of 320,000 active; AID 485297; further: % of control where 0% means no effect; nearly all actives have a fitted effect of over 60% in size
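Using Huh7 cells stably transfected with Rab9 promoter–luciferase, compounds were incubated 24 h at 37 °C, 5% CO2; luciferase luminescence was read 10 min after reagent addition.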
ELG1 genotox – inducers of genotoxicity in HEK293T ELG1-luciferase cells; HEK293T ELG1-luciferase reporter, luminescence, 16 h; Potency, µM (top dose mostly 46 µM), for the others: top-dose activity change, positive = activation, usual class: activators; 1.3% of 330,000 active; AID 504466; further: % of control where 0% means no effect; nearly all actives have a fitted effect of over 60% in size
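DMSO vehicle served as control against compound-treated ELG1-luciferase HEK293T cells; exposure lasted 16 hr at 37 °C and 5% CO2, followed by ONE-Glo luminescence detection after 30 min.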
ELG1 repair inh – ELG1-dependent DNA repair inhibition. HEK293T ELG1-luciferase reporter, luminescence, 16 h; DNA damage induced by 5-fluorouridine. Potency, µM (top dose mostly 46.1 µM), without a hit: at the top dose activity change, negative = inhibition, most hits filed as inhibitors. 2.3% of 330,000 active. AID 504467; further: on the % scale 0 is the no-effect control and ±100 the full control effect; nearly all actives have a fitted effect of over 55% in size
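Cells (2,000 per well) received 5-fluorouridine plus test compound or DMSO and were incubated 16 hr at 37 °C, 5% CO2. Luciferase activity was read by luminescence 30 min after ONE-Glo addition; signal suppression marked inhibition of damage-induced ELG1 function.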
FLuc counter – inhibits or activates purified firefly luciferase, miR-21 counter-screen. P08659. purified FLuc, Km substrates, luminescence inhibition. Potency, µM (titrated, usually from 57.5 µM), for the others: top-dose activity change, negative = inhibition, usual class: inhibitors. 6.9% of 360,000 active;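 further: plate controls were vehicle for no effect and reference inhibitor for full effect; nearly all actives have a fitted effect of over 55% in size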
Target sequence (P08659 whole entry, looked up): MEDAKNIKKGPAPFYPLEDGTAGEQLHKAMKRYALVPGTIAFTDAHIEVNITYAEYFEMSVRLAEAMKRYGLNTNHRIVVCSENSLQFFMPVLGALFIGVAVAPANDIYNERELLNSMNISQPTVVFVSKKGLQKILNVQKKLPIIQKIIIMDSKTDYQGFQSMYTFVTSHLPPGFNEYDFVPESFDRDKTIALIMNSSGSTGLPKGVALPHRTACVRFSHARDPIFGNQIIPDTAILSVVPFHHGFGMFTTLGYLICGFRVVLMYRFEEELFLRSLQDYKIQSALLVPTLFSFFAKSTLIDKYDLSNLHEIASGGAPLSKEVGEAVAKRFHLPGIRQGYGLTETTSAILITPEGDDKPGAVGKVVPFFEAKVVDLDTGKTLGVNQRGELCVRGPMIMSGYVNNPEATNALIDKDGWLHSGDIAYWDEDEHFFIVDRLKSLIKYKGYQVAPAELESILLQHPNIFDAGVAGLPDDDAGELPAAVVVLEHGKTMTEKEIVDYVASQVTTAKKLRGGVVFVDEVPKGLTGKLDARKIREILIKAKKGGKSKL
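Purified P. pyralis luciferase, 10 nM final, with Km-level 10 uM D-luciferin and 10 uM ATP in 50 mM Tris acetate pH 7.5, 10 mM Mg acetate, 0.01% Tween-20, 0.05% BSA; 6-point qHTS titration about 60 µM downward; luminescence read.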
SMN2 splice enh – SMN2 splice variant enhancement. HEK293 SMN2-luciferase splicing reporter, luminescence, 30-36 h. Potency, µM (top dose mostly 46.1 µM), for the others: top-dose activity change, positive = activation, usual class: activators. 2.8% of 210,000 active; further: % of control where 0% means no effect; nearly all actives have a fitted effect of over 55% in size
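qHTS luciferase splicing reporter: luminescence rises when SMN2 exon 7 is included in transfected HEK293 cells. Compound exposure lasted 30-36 h at 37C, with 4.5 mM final sodium butyrate as control, followed by a ONE-Glo read.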
NPC1 prom act – activators of NPC1 promoter; Huh7 NPC1 promoter luciferase reporter, 24 h; Potency, µM (titrated, usually from 9.22 µM), for the others: top-dose activation, usual class: activators; 2.4% of 320,000 active; further: % of control where 0% means no effect; nearly all actives have a fitted effect of over 60% in size
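Stably transfected Huh7 (NPC1 promoter→luciferase), 1500 cells/well in Opti-MEM + 10% FBS, 2 h settle, then compound 24 h at 37 °C. Luminescence after 10 min with Amplite reagent.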
* marks the source's active call; other numbers are inactive results; u = inconclusive; x = no result given; [ ] = remark or other dose. The call rests on the fitted dose curve; in most records, active means well fitted curve in the direction sought with a large enough effect; inconclusive means small, poorly fitted or top-dose-only effect, or another doubt; inactive means no such curve, though single readings can be large; an effect the other way counts as inactive or inconclusive. Potency means the concentration at half of the fitted maximal effect.

SMILES	Rab9 promoter act	ELG1 genotox	ELG1 repair inh	FLuc counter	SMN2 splice enh	NPC1 prom act
Cc1ccccc1C(=O)c1cccn1CC(=O)NCc1ccccc1Cl	u	u	u	u	x	18.5%
CCOc1cc(CNS(=O)(=O)c2ccc3c(c2)C(C)(C)C(=O)N3)cc(OCC)c1OCC	x	x	x	-2.5%	x	x
COc1ccc2nc(NC(=O)c3ccc(-c4cccc([N+](=O)[O-])c4)o3)sc2c1	6.9%	4.5%	7.8%	-5.3%	-13.6%	0.6%
COc1ccc(CCNC(=O)C2CCN(C(=O)c3ccc(Cl)cc3)CC2)cc1OC	5.7%	-5.3%	-13.4%	1.8%	x	1.8%
C=CC[C@@H](CC(=O)N[C@@H](CO)Cc1ccccc1)C(=O)N[C@@H](COC(=O)[C@@H](CC=C)Cc1ccc(F)cc1)Cc1c[nH]c2ccccc12	x	-0.7%	0.8%	x	x	x
COc1ccc(CNC(=O)Cc2csc3nc(-c4ccc(C)cc4)cn23)cc1	x	x	x	16.9µM*	x	x
Cc1ccc(C(=O)/C=C2\NCCNC2=O)cc1	0.891µM*	u	u	5.36µM*	2.82µM*	1.41µM*
COc1cccc(-n2cc(-c3ccc(F)cc3)[nH]c2=S)c1	0.316µM*	u	u	u	x	1.58µM*
CC(C)(C)SCCNC(=O)c1ccc(CN2CCc3ccccc3C2)cc1	14.4%	0.0%	20.0%	u	x	14.0%
COCCn1c(SCC(=O)/C=C2\N(C)c3ccccc3C2(C)C)nnc1-c1ccncc1	-10.7%	-16.9%	20.6µM*	-2.1%	-48.1%	-1.2%
COc1cc(/C=N/OCC(=O)NC2CCCCC2C)ccc1OCc1ccc(Cl)cc1 (stereo unspecified)	2.82µM*	18.4µM*	u	6.75µM*	u	u
CCN(CC)S(=O)(=O)c1cccc(C(=O)N/N=C/c2ccccc2OCC(=O)O)c1	-3.2%	-0.6%	0.1%	26.9µM*	2.3%	-4.3%
O=C(CN1CCN(c2ccccn2)CC1)Nc1cccc(Br)c1	-11.9%	-0.3%	0.8%	-4.9%	x	-2.5%
Cc1ccc(-c2cc(=O)c3cc(C)ccc3[nH]2)cc1	u	u	u	0.675µM*	2.24µM*	u
O=S(=O)(c1cccc(Br)c1)N1CCN(c2ccnc3cc(Cl)ccc23)CC1	5.9%	-6.8%	-24.6%	-2.1%	x	-3.8%
COc1cccc(NC(=O)C2CCCN(S(=O)(=O)c3cn(C(C)C)cn3)C2)c1 (stereo unspecified)	x	x	x	5.0%	x	x
Cc1ccc(C(=O)CC(=O)c2ccc(C(C)(C)C)cc2)cc1	u	5.9%	u	9.53µM*	x	u
COc1ccc(NC(=O)c2cc(CC(C)C)nc3ccccc23)cc1	-3.7%	-11.2%	23.1µM*	-5.7%	x	0.4%
CC(C)(C)c1ccc(-c2n[nH]c(=S)n2/N=C/c2ccncc2)cc1	25.2%	2.0%	-0.5%	10.7µM*	19.1%	11.9%
CCOC(=O)C1=CN(Cc2cccc(-c3ccc4c(c3)OCO4)c2)S(=O)(=O)N(C)C1C (stereo unspecified)	x	-4.8%	u	x	x	x
COc1cccc(NC(=O)c2cccc(OC)c2OC)c1	u	10.3µM*	u	21.3µM*	15.8µM*	u
COc1ccc2[nH]cc(C=O)c2c1	-4.3%	-1.7%	14.5%	-1.7%	-13.6%	8.4%
COc1ccc(-c2noc(-c3ccoc3C)n2)cc1	1.58µM*	u	u	2.39µM*	x	2.82µM*
CCOc1cccc2cc(-c3cn4c(n3)sc3ccccc34)c(=O)oc12	x	x	x	0.477µM*	x	x
O=C(COc1ccc(Cl)cc1)Nc1nc(-c2cccs2)cs1	1.2%	2.9%	0.9%	u	12.5%	-2.1%
SMILES	Rab9 promoter act	ELG1 genotox	ELG1 repair inh	FLuc counter	SMN2 splice enh	NPC1 prom act
C/C(=N\NC(=O)COc1ccc(C(C)(C)C)cc1)c1ccccc1	-1.1%	2.0%	-10.2%	10.7µM*	-13.9%	-3.4%
Cc1ccc(C(=O)N2CCN=C2SCc2ccc([N+](=O)[O-])cc2)cc1C	-5.1%	-8.5%	u	2.7%	-43.0%	-3.4%
O=C(NC1CC1)c1ccc(-c2nc3ccccc3s2)s1	0.316µM*	0.259µM*	u	0.151µM*	0.501µM*	0.398µM*
CCOc1ccc(S(=O)(=O)N(C)c2ccc(OCC(=O)Nc3nccs3)cc2)cc1	-1.3%	-12.6%	u	3.9%	-15.1%	-2.0%
CCCc1nn2c(=O)cc(COC(=O)c3ccc(NC(=O)CCc4ccccc4)cc3)nc2s1	x	x	x	-0.5%	x	x
COc1cc(/C=N/N2CCOCC2)ccc1OCc1ccc(Cl)cc1	17.2%	u	u	10.7µM*	11.2µM*	-3.5%
CCOc1ccc(OCCC(=O)N(CC)CC(=O)Nc2c(F)cccc2F)cc1	-1.3%	0.8%	0.0%	u	x	0.4%
COc1ccc(C(C)=O)cc1CC(=O)Nc1cccc(S(=O)(=O)N2CCOCC2)c1	-4.7%	0.3%	-28.8%	-2.4%	x	-4.2%
CC(C)NC(=O)NC(=O)COC(=O)c1cc[n+]([O-])cc1	-4.6%	0.1%	-13.9%	-0.5%	8.3%	-1.8%
O=C(COC(=O)c1ccc2c(c1)OCO2)Nc1ccccc1F	-0.6%	1.8%	u	u	x	-3.7%
Cc1ccc(NC2=C(Cl)C(=O)c3ccccc3C2=O)cc1	-32.6%	u	u	-23.5%	x	-33.8%
COc1ccc(CN2C(=O)CN=C2Nc2cc(C)ccc2C)cc1	29.9%	18.4µM*	u	-0.8%	-21.4%	13.4%
C=CCn1c(C)cc(C(=O)CN2NS(=O)(=O)c3ccccc3C2=O)c1C	u	20.6µM*	u	1.69µM*	-15.2%	18.1%
COC(=O)c1ccccc1NC(=O)c1cc(CN2CCOCC2)on1	x	x	x	-2.6%	x	x
COc1ccccc1-c1cc(C(=O)N/N=C\c2cn(C)nc2C)c2ccccc2n1	-4.2%	-0.4%	u	-1.6%	-0.7%	-0.1%
CSc1ncccc1C(=O)Nc1nc(C(C)(C)C)cs1	18.0%	12.2%	7.9%	16.9µM*	x	16.5%
CCN(CC)C(=O)C1=C(C)Nc2nc3ccccc3n2C1c1ccccc1F (stereo unspecified)	x	x	x	-1.9%	-12.1%	x
O=C(Nc1ccc2c(c1)OCCO2)c1cccc(S(=O)(=O)N2CCOCC2)c1	4.47µM*	u	u	u	u	u
O=C(NCc1nc(-c2ccccc2)no1)c1ccc2c(c1)OCO2	2.3%	-0.3%	-2.8%	1.2%[2.3 µM]	5.1%	-2.1%
O=C(COC(=O)c1c(F)cccc1F)Nc1ccc2c(c1)OCO2	0.2%	1.8%	18.9%	6.75µM*	x	-1.4%
Cc1nc2c(C)cccc2cc1C(=O)N/N=C/c1ccc(N(C)C)cc1	2.1%	0.0%	-18.3%	u	u	-0.1%
O=C1CN(C(=O)COC(=O)CNS(=O)(=O)/C=C/c2ccccc2)c2ccccc2N1	6.5%	-4.3%	16.3%	-2.5%	1.3%	-4.0%
Cc1c(C(=O)NCc2cccs2)oc2ccc(S(=O)(=O)N3CCOCC3)cc12	0.1%	-4.4%	10.3µM*	3.2%	u	1.9%
CN(C(=O)c1ccco1)c1nc(-c2ccc(Cl)cc2)cs1	3.16µM*	14.2%	0.0%	6.01µM*	x	u
O=C(N/N=C/c1cccc(OC(=O)N2CCOCC2)c1)c1cccs1	19.0%	3.2%	u	9.53µM*	4.7%	17.5%
